Data on 16 molecules can be found in PubChem BioAssay (NCATS).

A number with no mark means an inactive call. No rule for the calls is given here. Bounds are passed on as bounds.
Potency is read from the fitted curve at half-maximal effect.

The test concerns HIV-1 nucleocapsid protein NCp7 (binding to TG oligonucleotide). As to the kind of experiment: HIV Nucleocapsid (AID 346).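 Also: potency is for inhibitors that block NC binding and lower polarization.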 The note with it: HIV-1 NC / fluorescein-TGTGTGTG probe, fluorescence polarization. The gist of the method: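 HIV-1 NC (100 nM) binding to fluorescein-labelled ssDNA TG4xF (10 nM) in Hepes pH 7.5, 250mM NaCl, 1uM ZnCl2, TCEP and 2-mercaptoethanol; compounds pin-transferred, 1 hr room temperature, fluorescence polarization read on CCD imager.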
Background: Polarisation of emitted light reports the rotation of a fluorescent probe.
`c1ccc(-c2ccc(N3CC4(CCNCC4)C3)cc2)cc1`: the Potency was greater than 20 µM.

On to `COc1cccc(-c2nccc(NCc3cccc(C)c3)n2)c1`, for which the Potency was greater than 20 µM. As to `COC(=O)N1CCC2(CC1)CN(C(=O)Nc1ccccc1)C2`, the Potency was greater than 20 µM. As for `COC(=O)N1CCC2(CC1)CN(c1ccncc1)C2`, the figure is greater than 20 µM; as for `CC(C)NC(=O)N1CCCC2(CCN(C(=O)c3csnn3)CC2)C1`, greater than 20 µM.

Turning to `COc1ccc(-c2nc3cnc(N4CCN(C)CC4)nc3n(-c3ccc(OC)cc3)c2=O)cc1`, the Potency was greater than 20 µM. Take `O=c1c(-c2cccs2)nc2cnc(Oc3ccccc3)nc2n1C1CC1`: the Potency was greater than 20 µM. Take `COC(=O)N1CCC2(CCCN(c3ccc(-c4ccccc4)cc3)C2)CC1`: the Potency is greater than 20 µM. With `COCCn1c(=O)c(-c2ccccc2)nc2cnc(OC)nc21` the figure was greater than 20 µM; with `CC(C)NC(=O)N1CCCC2(CCN(C(=O)c3ccco3)CC2)C1`, greater than 20 µM. As for `COCCNc1nc(-c2ccc(C(=O)N(C)C)cc2)nc2ccccc12`, the figure is greater than 20 µM; as for `O=c1c(-c2ccc(F)c(F)c2)nc2cncnc2n1Cc1ccccc1Cl`, greater than 20 µM; as for `CCNc1ncc2nc(C)c(=O)n(-c3ccc(OC)cc3)c2n1`, greater than 20 µM.

Take `CN(C)Cc1ccccc1-c1ccc2ncnc(NC3CC3)c2c1`: the Potency is greater than 20 µM. With `Cc1ccccc1-c1nc(N2CCOCC2)c2ccccc2n1` the figure was greater than 20 µM; with `O=C(Nc1cccc(F)c1)N1CC2(CCN(S(=O)(=O)c3ccccc3)CC2)C1`, greater than 20 µM.
